# Source: the supplement of paper PMC10849652
# Of roughly 8,800 targets only a part is listed; those with a hit were picked by preference. About 0.5% of all pairs of compound and target were hits. Unmarked numbers belong to inactive results.
# Columns and labels:
# Assay in all cases: log2 fold change, soluble protein after heating vs DMSO (PISA); higher = thermal stabilisation; K562 lysate, 10 uM; active = over 0.2 and 3.5 SD of the protein, either way, in both replicates (recomputed)
# [1] = compound: C=CC(=O)N1CCC[C@@H](n2nc(-c3ccc(Oc4ccccc4)cc3)c3c(N)ncnc32)C1 [ibrutinib]
# How it was run: (§1)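 K562 pellets were dounce-homogenised in PBS pH 7.4 with 1 mM MgCl2, and the crude extract at 1 mg/mL protein was treated with 10 μM compound for 30 min. Aliquots were heated for 3 min across 48°C-58°C, pooled, and brought to 0.5% NP-40 at 4°C; soluble protein was the supernatant after 21,000xg for 90 min. Soluble protein was quantified by TMTpro 16plex LC-MS/MS with channel sums equalised, and reported as log2 fold change in thermal stability against DMSO controls, with values from duplicates.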
# [2] = compound: CC(=O)c1cnc2ccc(-c3cc(Cl)c(O)c(Cl)c3)nc2c1N[C@H]1CC[C@H](CN(C)C)CC1
# How it was run: as §1
# [3] = compound: CC(C)C1=C2N=C(C=C(N2N=C1)NCC3=CC=CC=C3)NCCCCCCN
# How it was run: as §1
# [4] = compound: CC1=C(C(CC(=O)N1)C2=CC=C(C=C2)C(F)(F)F)C(=O)NC3=C(C=C4C(=C3)C=NN4)F
# How it was run: as §1
# [5] = compound: CC1=C(C2=C(C=C1)C(=O)C3=CC=CC=C3N2CCCN)C
# How it was run: as §1
# [6] = compound: CC1=C(C=C(C=C1)NC(=O)C2=CC(=CC=C2)C(C)(C)C#N)NC3=CC4=C(C=C3)N=CN(C4=O)C
# How it was run: as §1
# [7] = compound: CC1=CC=C(C=C1)SC2=C3C=C(SC3=CN=C2)C(=O)N
# How it was run: as §1
# [8] = compound: CC(C)(C)Cn1c(N)nc2ccc(-c3[nH]c(C(C)(C)C)nc3-c3ccc(F)cc3)nc21 [ralimetinib]
# How it was run: as §1
# [9] = compound: CC(C)(O)CC(=O)NCCn1ccc2ncnc(Nc3ccc(Oc4cccc(C(F)(F)F)c4)c(Cl)c3)c21
# How it was run: as §1
# [10] = compound: CC1=C(C=C(C=C1)NC(=O)C2=CC(=CC=C2)N(C)C)NC(=O)C3=CC=C(C=C3)O
# How it was run: as §1
# UniProt Q96E14, sequence (Q96E14 whole entry, looked up): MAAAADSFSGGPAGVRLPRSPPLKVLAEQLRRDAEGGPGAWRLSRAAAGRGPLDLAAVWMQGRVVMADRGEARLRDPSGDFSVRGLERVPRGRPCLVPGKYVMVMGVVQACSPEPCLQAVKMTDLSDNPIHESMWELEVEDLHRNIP
# UniProt Q9BWG6, sequence (Q9BWG6 whole entry, looked up): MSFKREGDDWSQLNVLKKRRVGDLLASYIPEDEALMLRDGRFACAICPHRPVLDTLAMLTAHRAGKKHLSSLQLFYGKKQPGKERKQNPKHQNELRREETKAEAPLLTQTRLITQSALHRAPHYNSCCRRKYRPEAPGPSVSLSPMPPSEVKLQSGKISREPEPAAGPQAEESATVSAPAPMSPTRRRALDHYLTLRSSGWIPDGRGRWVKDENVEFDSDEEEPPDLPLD
# UniProt Q8IUH3, sequence (Q8IUH3 whole entry, looked up): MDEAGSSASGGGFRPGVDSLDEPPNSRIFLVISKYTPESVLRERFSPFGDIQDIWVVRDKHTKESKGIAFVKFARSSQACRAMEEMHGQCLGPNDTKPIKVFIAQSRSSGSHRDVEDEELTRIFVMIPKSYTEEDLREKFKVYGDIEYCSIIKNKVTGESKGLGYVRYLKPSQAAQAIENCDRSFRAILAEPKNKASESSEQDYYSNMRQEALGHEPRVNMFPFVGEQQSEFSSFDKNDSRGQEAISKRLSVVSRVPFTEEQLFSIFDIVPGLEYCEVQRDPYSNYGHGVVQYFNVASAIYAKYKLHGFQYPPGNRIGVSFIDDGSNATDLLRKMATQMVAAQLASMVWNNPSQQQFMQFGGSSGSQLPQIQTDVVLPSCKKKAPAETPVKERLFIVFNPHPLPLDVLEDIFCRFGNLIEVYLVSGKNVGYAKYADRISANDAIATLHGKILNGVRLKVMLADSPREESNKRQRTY
# UniProt Q9HCK4, sequence (Q9HCK4 whole entry, looked up): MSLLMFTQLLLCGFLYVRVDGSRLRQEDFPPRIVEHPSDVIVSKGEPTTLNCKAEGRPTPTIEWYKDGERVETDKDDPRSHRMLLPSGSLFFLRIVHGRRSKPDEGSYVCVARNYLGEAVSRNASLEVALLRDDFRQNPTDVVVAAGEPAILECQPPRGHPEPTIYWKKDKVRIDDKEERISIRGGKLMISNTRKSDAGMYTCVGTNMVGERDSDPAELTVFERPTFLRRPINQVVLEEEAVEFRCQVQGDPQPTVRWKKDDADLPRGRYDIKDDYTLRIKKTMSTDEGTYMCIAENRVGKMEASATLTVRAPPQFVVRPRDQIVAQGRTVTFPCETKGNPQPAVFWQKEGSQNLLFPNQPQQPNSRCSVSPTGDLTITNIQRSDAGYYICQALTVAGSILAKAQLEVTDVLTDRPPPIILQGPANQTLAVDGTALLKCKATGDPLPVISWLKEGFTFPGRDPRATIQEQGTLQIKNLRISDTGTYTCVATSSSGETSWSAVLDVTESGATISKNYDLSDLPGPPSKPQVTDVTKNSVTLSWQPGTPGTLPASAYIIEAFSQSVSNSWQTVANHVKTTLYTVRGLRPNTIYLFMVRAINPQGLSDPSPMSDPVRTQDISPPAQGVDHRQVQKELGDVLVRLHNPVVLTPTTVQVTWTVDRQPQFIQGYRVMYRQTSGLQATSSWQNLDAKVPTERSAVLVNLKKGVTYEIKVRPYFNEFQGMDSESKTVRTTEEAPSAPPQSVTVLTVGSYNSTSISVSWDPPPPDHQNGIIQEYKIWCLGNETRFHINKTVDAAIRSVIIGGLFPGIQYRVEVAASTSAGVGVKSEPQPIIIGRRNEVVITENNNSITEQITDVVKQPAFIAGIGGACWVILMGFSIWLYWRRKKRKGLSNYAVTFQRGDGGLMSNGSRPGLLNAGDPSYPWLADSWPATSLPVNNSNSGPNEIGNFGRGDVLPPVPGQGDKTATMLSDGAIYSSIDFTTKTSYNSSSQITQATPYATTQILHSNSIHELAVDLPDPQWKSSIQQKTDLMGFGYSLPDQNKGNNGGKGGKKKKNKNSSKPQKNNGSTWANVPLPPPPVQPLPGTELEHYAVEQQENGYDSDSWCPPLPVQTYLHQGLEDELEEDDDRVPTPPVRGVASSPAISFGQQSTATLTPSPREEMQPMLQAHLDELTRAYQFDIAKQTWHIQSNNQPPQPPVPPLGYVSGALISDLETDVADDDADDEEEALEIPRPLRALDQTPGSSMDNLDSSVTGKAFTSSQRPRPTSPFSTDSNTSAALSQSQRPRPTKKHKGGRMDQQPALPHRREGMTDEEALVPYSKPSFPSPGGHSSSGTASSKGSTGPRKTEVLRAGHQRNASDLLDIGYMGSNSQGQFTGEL
# UniProt Q96K19, sequence (Q96K19 whole entry, looked up): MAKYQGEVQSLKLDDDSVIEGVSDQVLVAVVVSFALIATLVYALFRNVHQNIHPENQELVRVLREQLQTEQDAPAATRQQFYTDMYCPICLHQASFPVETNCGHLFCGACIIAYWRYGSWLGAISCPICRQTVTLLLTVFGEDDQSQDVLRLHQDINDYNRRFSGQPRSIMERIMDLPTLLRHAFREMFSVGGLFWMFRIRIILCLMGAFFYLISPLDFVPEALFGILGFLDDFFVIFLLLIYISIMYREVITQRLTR
# UniProt O75943, sequence (O75943 whole entry, looked up): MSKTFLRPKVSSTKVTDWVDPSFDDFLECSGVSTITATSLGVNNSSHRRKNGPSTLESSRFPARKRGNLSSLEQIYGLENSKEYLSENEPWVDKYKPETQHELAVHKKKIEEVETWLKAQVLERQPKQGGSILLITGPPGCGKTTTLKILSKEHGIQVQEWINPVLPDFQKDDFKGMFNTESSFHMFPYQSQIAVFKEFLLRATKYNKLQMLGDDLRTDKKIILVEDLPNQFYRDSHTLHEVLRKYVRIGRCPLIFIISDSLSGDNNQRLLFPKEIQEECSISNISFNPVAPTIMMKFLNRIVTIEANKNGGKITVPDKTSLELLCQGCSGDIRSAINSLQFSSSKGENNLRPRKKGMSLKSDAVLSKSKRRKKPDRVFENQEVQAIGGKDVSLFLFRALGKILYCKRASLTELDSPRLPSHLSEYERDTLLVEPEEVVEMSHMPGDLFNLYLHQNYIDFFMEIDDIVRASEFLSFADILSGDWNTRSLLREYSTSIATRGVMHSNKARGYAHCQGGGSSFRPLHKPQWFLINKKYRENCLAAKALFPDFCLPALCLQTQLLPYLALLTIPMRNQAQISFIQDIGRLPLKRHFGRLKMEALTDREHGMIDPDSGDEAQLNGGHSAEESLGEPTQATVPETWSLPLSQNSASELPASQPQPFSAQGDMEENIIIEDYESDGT
# UniProt O94761, sequence (O94761 whole entry, looked up): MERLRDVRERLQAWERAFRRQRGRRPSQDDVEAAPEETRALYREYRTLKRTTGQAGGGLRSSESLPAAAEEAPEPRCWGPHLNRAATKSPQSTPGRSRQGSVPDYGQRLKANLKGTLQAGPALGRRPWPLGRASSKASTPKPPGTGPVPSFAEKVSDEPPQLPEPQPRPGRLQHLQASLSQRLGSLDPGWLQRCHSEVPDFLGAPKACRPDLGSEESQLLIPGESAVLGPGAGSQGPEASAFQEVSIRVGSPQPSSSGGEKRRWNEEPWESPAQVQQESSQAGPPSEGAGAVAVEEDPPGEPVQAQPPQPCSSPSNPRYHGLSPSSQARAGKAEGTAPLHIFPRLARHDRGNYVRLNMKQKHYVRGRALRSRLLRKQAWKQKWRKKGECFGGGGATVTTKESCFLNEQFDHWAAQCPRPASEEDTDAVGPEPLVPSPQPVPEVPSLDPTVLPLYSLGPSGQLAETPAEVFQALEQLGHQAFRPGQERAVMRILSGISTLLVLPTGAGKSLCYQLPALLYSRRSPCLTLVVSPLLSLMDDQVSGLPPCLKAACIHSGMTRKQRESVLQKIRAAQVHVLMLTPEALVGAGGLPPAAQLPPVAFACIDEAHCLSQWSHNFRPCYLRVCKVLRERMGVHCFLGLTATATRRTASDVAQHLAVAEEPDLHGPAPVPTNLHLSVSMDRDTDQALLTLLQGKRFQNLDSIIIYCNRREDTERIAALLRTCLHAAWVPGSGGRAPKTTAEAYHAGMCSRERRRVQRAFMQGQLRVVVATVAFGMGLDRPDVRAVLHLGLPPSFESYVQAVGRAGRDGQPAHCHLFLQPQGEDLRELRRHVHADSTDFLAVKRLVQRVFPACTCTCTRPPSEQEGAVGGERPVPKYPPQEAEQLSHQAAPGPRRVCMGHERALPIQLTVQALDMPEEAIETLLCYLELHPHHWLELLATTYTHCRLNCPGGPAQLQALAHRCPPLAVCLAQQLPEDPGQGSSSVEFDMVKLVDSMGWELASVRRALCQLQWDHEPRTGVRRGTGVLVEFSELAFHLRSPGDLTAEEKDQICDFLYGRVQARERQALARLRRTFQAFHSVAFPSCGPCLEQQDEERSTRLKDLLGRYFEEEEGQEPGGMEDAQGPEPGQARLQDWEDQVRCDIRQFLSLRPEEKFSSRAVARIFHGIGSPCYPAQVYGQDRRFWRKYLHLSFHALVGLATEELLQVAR
# UniProt P19793, sequence (P19793 whole entry, looked up): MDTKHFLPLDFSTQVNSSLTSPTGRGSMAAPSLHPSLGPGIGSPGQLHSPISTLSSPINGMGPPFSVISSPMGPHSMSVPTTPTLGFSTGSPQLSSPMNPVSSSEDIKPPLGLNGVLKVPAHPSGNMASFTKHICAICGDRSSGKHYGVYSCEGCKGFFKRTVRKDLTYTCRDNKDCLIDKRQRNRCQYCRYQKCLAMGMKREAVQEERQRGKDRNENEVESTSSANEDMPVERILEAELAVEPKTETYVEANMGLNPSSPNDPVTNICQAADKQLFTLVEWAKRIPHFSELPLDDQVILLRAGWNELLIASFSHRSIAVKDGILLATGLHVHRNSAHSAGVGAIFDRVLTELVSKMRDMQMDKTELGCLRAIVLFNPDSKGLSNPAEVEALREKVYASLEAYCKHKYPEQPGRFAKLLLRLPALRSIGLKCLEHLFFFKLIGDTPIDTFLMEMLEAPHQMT
Target,log2 fold change [1],log2 fold change [2],log2 fold change [3],log2 fold change [4],log2 fold change [5],log2 fold change [6],log2 fold change [7],log2 fold change [8],log2 fold change [9],log2 fold change [10]
RAP1B (UniProt F5GZG1),0.01,-0.021,0.061,0.036,0.019,-0.124,0.117,,,
RMI2 (UniProt Q96E14),,,-0.032,,0.021,0.011,,-0.061,0.007,0.039
ROBO2 isoform 3 (UniProt Q9HCK4),,-0.015,-0.045,,,0.022,-0.053,0.103,-0.287,0.177
RBM4 isoform 3 (UniProt Q9BWF3),,,,,,-0.092,,,,
RBBP7 (UniProt C9J7L0),,,,-0.187,,,,,,
RBM45 (UniProt Q8IUH3),,-0.077,,-0.127,,0.038,0.487 (active),,,
RNF170 (UniProt Q96K19),-0.006,0.107,0.084,0.302,-0.035,,-0.036,,,
RECQL4 (UniProt O94761),0.016,,0.039,-0.017,0.076,0,,-0.034,-0.06,0.044
RAD17 (UniProt O75943),0.023,,,0.026,-0.029,-0.041,,0.054,0.041,0.049
RXRA (UniProt P19793),,-0.028,0.066,0.059,0.063,-0.02,0,-0.033,0.087,-0.036
SCNM1 (UniProt Q9BWG6),,-0.026,0.062,0.065,-0.189,0.06,-0.221,0.013,0.012,-0.069
